Measurements: ChEMBL document CHEMBL4513216, “Probing the Open Global Health Chemical Diversity Library for Multistage-Active Starting Points for Next-Generation Antimalarials” (ACS Infect Dis, 2020)
Out of some 69,000 compounds screened, about 8,600 (12%) showed an effect of 50% or more. This excerpt belongs to a sample that is enriched for strong results.

tested on: Plasmodium berghei; assay: Screen against P. berghei liver stage (PbLuc), transformed with Luciferase, at 10uM; format: functional, HepG2; settings: tested at 10 uM

SMILES | INHIBITION [%]
COC[C@@H]1CCC[C@@]12CN(Cc1ccco1)CCO2 | -0.813
CCc1c(C)nc2cc(C3CCN(Cc4cccc(F)c4)C3)nn2c1O (stereo unspecified) | 77.3
Fc1ccc(Cn2ncc3c2CN(c2noc(C4CC4)n2)C3)cc1 | 33.3
Cn1cc(C(=O)O)c(-c2ccc(F)cc2F)n1 | 18
CC(C)N1CC[C@H]2[C@H](C[C@@H](Cn3cccn3)N2c2nccs2)C1 | 54.4
O=C(O)c1ccc(N2CCC(Oc3cccc(F)c3)CC2)nc1 | 32.2
CN(C)C(=O)CC1CC2(CCN(CC3CC3)CC2)c2cc(F)ccc21 (stereo unspecified) | 35.3
N#Cc1cccc(NC(=O)N[C@H](CO)Cc2ccc(O)cc2)c1 | 60.9
CC(c1nc(C2CC2)no1)N1CCN(Cc2cccc(C#N)c2)CC1 (stereo unspecified) | 60.5
OCC1CCN(c2ccc(NCc3ccsc3)nc2)CC1 | 54.4
Cc1nn(CCO)cc1CN1CCCN(C2CCCC2)CC1 | 12.8
Fc1ccc2c(c1)C1(CCNCC1)CC2NC1CC1 (stereo unspecified) | 95.5
CCC(Nc1ccc(Oc2cccc(C#N)c2)cc1)C(N)=O (stereo unspecified) | 39.7
CCN(Cc1cccc2c1OCO2)C(=O)C(C)c1cccnc1 (stereo unspecified) | 40.9
O=C(c1cnn2cccnc12)N1CCCC(n2ccnc2)C1 (stereo unspecified) | 2.3
O=C(c1ccco1)N1CC[C@H]2[C@H]1CC(=O)N2c1cccnc1 | -5.89
Cc1cnc(C)c(N2CCCC(CO)(Cc3cccc(Cl)c3)C2)n1 (stereo unspecified) | 34.6
CCS(=O)(=O)N1CCCC2(CCCN2C(=O)c2cn(C)cn2)C1 (stereo unspecified) | 61.9
COC(=O)c1ccc(NC(C)c2ccc3c(c2)CC(=O)N3)nn1 (stereo unspecified) | -4.12
NC(=O)CN(C(=O)Cc1cccc(C(F)(F)F)c1)C1CCCC1 | -23.1
c1cncc(CN2CCc3c(nnn3CC3CC3)C2COCC2CC2)c1 (stereo unspecified) | 27.4

SMILES | INHIBITION [%]
CC(NC(=O)C1CCN(S(N)(=O)=O)CC1)c1cccc(OC(F)F)c1 (stereo unspecified) | 17
CCN(C)C(=O)c1ccc(N2CCC(Oc3cccc(F)c3)CC2)nc1 | 61
Cc1ccc(-c2nnc(CN3CCn4c(nnc4C4CC4)C3)o2)cc1 | 52.3
Cc1ccc2c(c1)C(=O)NCC1(CCN(C(=O)c3sccc3C)CC1)O2 | 41.2
COc1cccc(N2CCC(CNCc3cccc(C#N)c3)C2)c1 (stereo unspecified) | 26.4
COCCOCC(=O)N1CCCC(c2ncc[nH]2)C1 (stereo unspecified) | -45
COc1cccc(COCC(=O)N2CCCN(CC(N)=O)CC2)c1 | -101
COc1ccc(C)cc1NC(=O)Cn1nc(C)c(C#N)c1N | 16.8
CC(Cn1cccn1)NCc1csc(COc2ccc(F)cc2)n1 (stereo unspecified) | 33.7
Cn1ncc2c1NC(=O)CC2c1cccs1 (stereo unspecified) | -3.77
O=C(O)c1ncccc1N1CCCCC1 | 6.83
O=C(c1cnc(NCc2sccc2Br)c(Cl)c1)N1CCCCC1 | 24.2
Fc1cc(Oc2ccc(C(F)(F)F)cn2)cc(F)c1CN1CCCC1 | 78.9
CN(C)CC1CN(Cc2cccc(C#N)c2)Cc2nccn2C1 (stereo unspecified) | -62.8
COc1ccccc1CN1CC[C@]2(C[C@@H](OC)CO2)C1 | -79.4
CNC(=O)CSc1cnn(CC(=O)Nc2cccc(Cl)c2C)c(=O)c1Cl | 45.7
Cc1cnn(CC2CCCN2C(=O)c2csc(C(C)C)n2)c1 (stereo unspecified) | 35.3
O=C(C1CCOC1)N1CCN(Cc2ccc3c(c2)CCO3)CC1 (stereo unspecified) | 41.5
CCc1cc(NCC(N)=O)nc(N2CCCCC2)n1 | 32
Cn1ncc2c(NCC3CCS(=O)(=O)C3)nc(-c3ccncc3)nc21 (stereo unspecified) | 15.1
